In the library only some 1.5% were active in any assay of this set; here they are far more common.
RAD52 inh = RAD52 (human) annealing inhibition | P43351 | recombinant RAD52 DNA annealing, FRET fluorescence | inhibition, % at 18.7 µM | 360,000 compounds, 0.46% hits;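 active = every replicate showing at least 50% inhibition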
N-glyco inh = N-linked glycosylation inhibition. D54 ERlucT glycosylation luciferase reporter, 24 h; percent of 100 nM tunicamycin response. reporter increase, % at 12.5 µM. 360,000 compounds, 0.23% hits. AID 588692;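 active = mean luciferase reporter signal, scaled so untreated is 0 and the glycosylation-blocking control 100, at or above a set limit in every replicate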;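 note: luciferase carries N-glycosylation sites so blocking glycosylation raises the light; 0% = median of neutral control wells and 100% = median of 100 nM tunicamycin wells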
RAD54 branch = inhibitors of human RAD54 branch migration | 360,000 compounds, 0.14% hits | AID 602329 | inhibition, % at 10.4 µM | RAD54 Holliday junction branch migration, FAM/BHQ fluorescence | Q92698;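 active = mean normalized replicate activity at least 40 and at least half of replicates scoring 40 or more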;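 note: 0% = median of neutral control wells and 100% = median of positive control wells; inhibitors cause a drop in the FAM fluorescence signal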
Target sequence (Q92698 whole entry, looked up): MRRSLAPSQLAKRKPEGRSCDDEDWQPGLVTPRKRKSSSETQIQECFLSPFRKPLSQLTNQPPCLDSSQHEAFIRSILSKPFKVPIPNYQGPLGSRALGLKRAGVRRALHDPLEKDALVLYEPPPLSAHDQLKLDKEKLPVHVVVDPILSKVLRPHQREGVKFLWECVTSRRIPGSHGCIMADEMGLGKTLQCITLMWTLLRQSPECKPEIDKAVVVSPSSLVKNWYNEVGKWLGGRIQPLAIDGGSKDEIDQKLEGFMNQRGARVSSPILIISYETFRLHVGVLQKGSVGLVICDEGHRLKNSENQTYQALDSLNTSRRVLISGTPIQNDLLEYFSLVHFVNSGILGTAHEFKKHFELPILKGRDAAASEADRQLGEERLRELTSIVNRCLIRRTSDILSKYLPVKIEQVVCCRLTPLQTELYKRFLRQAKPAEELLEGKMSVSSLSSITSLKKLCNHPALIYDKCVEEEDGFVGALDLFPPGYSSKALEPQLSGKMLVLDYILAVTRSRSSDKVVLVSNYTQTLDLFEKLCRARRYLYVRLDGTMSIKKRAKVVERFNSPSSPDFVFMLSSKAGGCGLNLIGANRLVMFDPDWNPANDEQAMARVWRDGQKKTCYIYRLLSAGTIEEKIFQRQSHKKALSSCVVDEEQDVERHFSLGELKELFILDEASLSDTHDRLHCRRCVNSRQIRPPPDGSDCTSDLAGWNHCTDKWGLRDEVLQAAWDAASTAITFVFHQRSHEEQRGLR
PvdQ acylase = blocks Pseudomonas aeruginosa PvdQ acylase activity | 340,000 compounds, 0.063% hits | inhibition, % at 10 µM | purified PvdQ acylase, fluorescence plate reader; in the data active = inhibition above about 30%, passing the limit was not always enough;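 note: 0% = vehicle neutral wells and 100% = reference inhibitor wells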
CFTR F508del cor = correctors of CFTR F508del function in bronchial epithelial cells. CFBE cells, YFP halide quenching; stimulated with forskolin plus potentiator P3; % fluorescence drop versus neutral controls. 350,000 compounds, 0.36% hits. activity (quench increase), % at 7.58 µM;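 active = mean added fluorescence quench of at least 8% versus neutral control, with both replicates also reaching 8%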;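 note: cells transiently co-express mutant CFTR-F508del with the halide-sensitive YFP; corrector assay measuring rescue of mutant channel to the surface after 24 h compound exposure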
dFosB act = enhances mouse delta FosB homodimer DNA binding; purified delta FosB, TAMRA-CDK5 oligo fluorescence polarization; percent of positive-control signal above neutral wells; 340,000 compounds, 0.99% hits; activation, % at 25 µM; P13346;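 active = mean activation above about 17%, with every replicate also reaching it, limit read from the data, passing the limit was not always enough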
Starred values were filed as active, the others as inactive; i = inactive; ? = inconclusive; · = no result given; ! = not active in a repeat.

SMILES	RAD52 inh	N-glyco inh	RAD54 branch	PvdQ acylase	CFTR F508del cor	dFosB act
O=C(Nc1ccc(C(F)(F)F)cc1)N1C[C@@H]2N[C@H](C1)C2c1ccc(/C=C/c2ccccc2)cc1 (stereo partly specified)	65*	·	·	·	-3	·
Cc1cccc(-c2nc(NCCN(C)C)c3ccccc3n2)c1	16	10	38	·	2	·
O=c1[nH]c(=O)c2nc3c4ccccc4c4ccccc4c3nc2[nH]1	-22	96*	·	7	4	-25
O=C(COc1ccc(Br)cc1)Nc1ccc(NC(=O)c2ccccc2)cc1	-14	-3	6	-8	1	25*
CC(C)c1cccc(-c2csc(C(O)c3ccco3)n2)c1 (stereo unspecified)	-15	1	-3	·	8.9*	·
CCCN(C)C[C@H]1Oc2ncc(-c3cccc(C(=O)N(C)C)c3)cc2C(=O)N([C@H](C)CO)C[C@@H]1C	-2	·	-1	·	-4	·
CO[C@H]1CN(C)C(=O)c2ccc(NC(C)=O)cc2OC[C@H](C)N(C(=O)CN2CCOCC2)C[C@H]1C	-7	·	11	·	0	·
C[C@@H]1CN([C@H](C)CO)S(=O)(=O)c2ccc(C#Cc3ccccc3F)cc2O[C@H]1CN(C)C(=O)Cc1cccnc1	12	·	-17	·	10*	·
CS(=O)(=O)c1ccc2nc(NC(=O)c3ccccc3)sc2c1	-14	-10	-5	-6	0	0
CCOc1cc2[nH]c(=S)n(Cc3ccc(C(=O)NCCCOC)cc3)c(=O)c2cc1OCC	-6	-5	4	-15	1	1
CN(C)S(=O)(=O)c1ccc2c(c1)/C(=C/c1cc3c([nH]1)CCCC3)C(=O)N2	-56	7	-58	-7	8.6*	-14
CN(C)C(=O)C[C@H]1C=C[C@H](NC(=O)Nc2cccc(F)c2)[C@@H](CO)O1	-14	·	-7	·	-3	·
CC(=O)c1cccc(N(C(=O)Cn2nnc3ccccc32)C(C(=O)NC2CCCCC2)c2cn(C)nc2C)c1 (stereo unspecified)	-4	2	·	2	0	-1
O=C(/C=C/c1cccc([N+](=O)[O-])c1)c1ccc2c(c1)OCCO2	-13	31*	·	14	·	-5
C[C@@H]1CCCCO[C@H](CN(C)C(=O)Cc2ccccc2)[C@H](C)CN([C@@H](C)CO)C(=O)c2cc(NS(C)(=O)=O)ccc2O1	·	·	·	·	1	·
CC(/C=N/NC(=O)c1cc(-c2ccc(C)s2)[nH]n1)=C\c1ccccc1	-6	27*	·	-13	·	8
OC(c1cccc(Cl)c1)c1nccc2ccccc12 (stereo unspecified)	-11	-1	-16	35*	-1	1
CNC[C@@H]1OCCCC[C@H](C)Oc2ccc(NC(=O)Nc3ccc(C(F)(F)F)cc3)cc2C(=O)N([C@H](C)CO)C[C@@H]1C	·	·	14	·	0	·
COc1ccc(C(=O)c2cc([N+](=O)[O-])ccc2N2CCN(C)CC2)cc1	-8	24	·	-1	16*	-2
Cc1ccc(-c2nnc(NCc3nc4ccccc4[nH]3)c3ccccc23)cc1S(=O)(=O)N1CCCCC1	·	6	-1	0	·	80*
C[C@@H]1CN([C@H](C)CO)C(=O)c2cc(NC(=O)Cc3ccccc3)ccc2O[C@@H](C)CCCCO[C@H]1CN(C)Cc1ccc2c(c1)OCO2	·	·	-3	·	2	·
COc1ccc(CN(C)C[C@@H]2Oc3ccc(NC(=O)NC(C)C)cc3CC(=O)N([C@@H](C)CO)C[C@@H]2C)cc1	0	·	14	·	1	·
COc1ccc(NC(=O)N(C)C[C@H]2OCCCC[C@@H](C)Oc3ccc(NC(=O)CCC(F)(F)F)cc3C(=O)N([C@H](C)CO)C[C@H]2C)cc1	3	·	-6	·	-1	·
CN1CCN(CC(=O)Nc2cc(N(C)C)nc3ccccc23)CC1	27	44*	·	-6	2	?
CC(C)NC(=O)Nc1cccc2c1O[C@@H](CN(C)Cc1ccc(C(=O)O)cc1)[C@H](C)CN([C@H](C)CO)C2=O	-5	·	-1	·	1	·
SMILES	RAD52 inh	N-glyco inh	RAD54 branch	PvdQ acylase	CFTR F508del cor	dFosB act
C[C@H](CO)N1C[C@H](C)[C@@H](CN(C)Cc2ccccn2)Oc2ncc(C3=CCCCC3)cc2C1=O	·	·	2	·	0	·
Cn1cnc(S(=O)(=O)N2CCCCN3[C@H](CO)[C@H](c4ccc(C#CC5CC5)cc4)[C@H]3C2)c1	·	·	·	·	2	·
Cc1ccccc1S(=O)(=O)N1CCCCN2[C@H](CO)[C@H](c3ccc(-c4ccccc4)cc3)[C@H]2C1	73*	·	5	·	-6	·
Cc1cc(C)nc(N(C#N)Cc2ccc(Cl)cc2)n1	-5	-3	·	36*	0	2
COC1C(CO)OC(n2c3c(Cl)cccc3c3c4c(c5c6cccc(Cl)c6[nH]c5c32)C(=O)NC4=O)C(O)C1O (stereo unspecified)	i	1	·	-10	9.8*	10
O=C(/C=C/c1ccc(Br)cc1)c1ccco1	-3	8	·	56*	·	0
CCOC(=O)c1[nH]c2ccccc2c1CCCN1C(=O)c2ccccc2C1=O	·	-3	4	9	·	-10
COc1ccccc1CC(=O)Nc1ccc(NC(=O)c2cccs2)cc1	-8	-3	4	-11	0	17*
C[C@H](CO)N1C[C@H](C)[C@H](CN(C)CC2CC2)OCCCC[C@H](C)Oc2ccc(NC(=O)Nc3ccc4c(c3)OCO4)cc2C1=O	55*	·	17	·	-3	·
O=C(NNC(=O)c1cccs1)c1cccc(F)c1	-12	2	15	4	-2	-1
O=C(c1ccccc1)N1[C@H](CO)[C@H](c2ccccc2)C12CN(CCC(F)(F)F)C2	-5	·	·	·	-1	·
CC1=CC(C)[C@H](/C=N/n2c(=O)[nH]c3c([nH]c4ccc(C)cc43)c2=O)C(C)C1 (stereo partly specified)	5	60*	·	-14	-1	8
O=C(C[C@H]1C[C@@H]2c3cc(NC(=O)C4CCC4)ccc3O[C@@H]2[C@@H](CO)O1)NC1CCCCC1	-13	·	-2	·	-2	·
CC(C)n1cc(/C=C/c2cc[n+](C)cc2)c2ccccc21	i	2	i	-3	9.2*	-6
Cc1ccccc1OC(C)C(=O)Nc1ccc(S(=O)(=O)Nc2nccs2)cc1 (stereo unspecified)	-11	1	3	-8	-1	-5
COc1ccc(Cl)cc1NC(=O)C(C)OC(=O)c1ccc(NS(=O)(=O)c2ccc3[nH]c(=O)[nH]c3c2)cc1 (stereo unspecified)	·	0	15	-10	·	-2
CCOc1ccc2[nH]c3nc(SCC(=O)OC(C)C)nnc3c2c1	-12	2	-1	2	·	5
CC=Cc1ccc2n(c1=O)C[C@H]1[C@H](CO)[C@@H](C(=O)NC3CCCC3)N(CCC)[C@@H]21 (mixture of isomers)	92*	·	·	·	4	·
COc1ccc(/C=N/NC(=O)c2ccc(COc3ccccc3Cl)o2)c(OC)c1C	·	43*	-3	-3	·	-12
COc1ccc(CCNC(=O)c2cc(-c3ccco3)on2)cc1OC	-34	63*	-18	6	-5	-10
CN(C)C(=O)[C@@H]1[C@@H](CO)[C@@H]2Cn3c(ccc(/C=C/c4ccccc4)c3=O)[C@@H]2N1C(=O)c1cnccn1	-7	·	7	·	2	·

From PubChem
